Data as given in PubChem BioAssay (EPA / NIEHS).
Results filed as inconclusive are left out. Calls of active or inactive are those of the source. How the source made its calls: active means hit-call score of the fitted dose curve at least 0.9, where 1 is the maximum; inconclusive means response in the unintended direction; inactive means score below 0.9.

Target: human Protein Phosphatase, Mg2+/Mn2+ Dependent 1A (PPM1A), PPM1A (gene 5494) (UniProt P35813)
Assay: NVS_ENZ_hPPM1A: NovaScreen (NVS) Enzymatic Assay for human Protein Phosphatase, Mg2+/Mn2+ Dependent 1A (PPM1A) (AID 2283198)
Method: NVS_ENZ_hPPM1A is a biochemical, single-readout assay that uses extracted gene-proteins in a cell-free assay. Measurements were taken 1 hour after chemical dosing in a 384-well plate.NVS_ENZ_hPPM1A is one of one assay component(s) measured or calculated from the NVS_ENZ_hPPM1A assay. It is designed to make measurements of enzyme activity, a form of enzyme reporter, as detected with fluorescence intensity signals by Fluorescence and electrophoretic mobility shift technology.Data from the assay component NVS_ENZ_hPPM1A was analyzed into 1 assay endpoint. This assay endpoint, NVS_ENZ_hPPM1A, was analyzed in the positive analysis fitting direction relative to DMSO as the negative control and baseline of activity. Using a type of enzyme reporter, loss-of-signal activity can be used to understand changes in the enzymatic activity as they relate to the gene PPM1A. Furthermore, this assay endpoint can be referred to as a primary readout, because this assay has produced multiple assay endpoints where this one serves a enzymatic activity function. To generalize the intended target to other relatable targets, this assay endpoint is annotated to the phosphatase intended target family, where the subfamily is serine/threonine phosphatase. […]

Sequence of human Protein Phosphatase, Mg2+/Mn2+ Dependent 1A (PPM1A), PPM1A (gene 5494) (P35813 whole entry, looked up): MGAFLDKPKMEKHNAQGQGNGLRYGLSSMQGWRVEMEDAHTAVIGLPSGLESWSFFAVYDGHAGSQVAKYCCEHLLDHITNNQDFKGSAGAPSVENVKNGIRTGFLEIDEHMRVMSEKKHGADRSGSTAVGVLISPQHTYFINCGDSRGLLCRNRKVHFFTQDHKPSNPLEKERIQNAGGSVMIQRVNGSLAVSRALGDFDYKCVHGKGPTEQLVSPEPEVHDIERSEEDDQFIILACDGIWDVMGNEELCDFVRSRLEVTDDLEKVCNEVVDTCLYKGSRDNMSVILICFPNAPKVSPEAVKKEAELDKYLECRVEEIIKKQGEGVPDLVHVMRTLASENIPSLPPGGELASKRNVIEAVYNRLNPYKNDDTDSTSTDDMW

Structure (SMILES)	outcome
CC(C)(c1ccc(O)cc1)c1ccc(O)cc1	inactive
CCOC(=O)c1ccc(O)cc1	inactive
